# Results from PubChem BioAssay AID1986 (Sanford-Burnham Center for Chemical Genomics, 2009).
# Hit rate of the full screen: of about 290,000 compounds, about 890 (0.31%) were called active. Cut-off read from the data, not from the text of the source: active = inhibition mostly above about 52% (no sharp cut-off); inactive = mostly below about 76%. Shown is part of a subset that was picked to be rich in actives.
# Test: inhibitors of HIV fusion peptide binding, primary screen, biochemical, uHTS, fluorescence dequenching (AID 1986)
# Conditions: cell-free peptide binding, 30 min, stronger effect = higher value
# [1] = measured here: repeat confirmation average inhibition, at 18.6 µM
Compound,inhibition (at 20 µM),inhibition [1]
CC1CC(=O)c2c(cc3c(-c4c(O)cc(O)c5c(O)c6c(cc45)OC(C)CC6=O)c(O)cc(O)c3c2O)O1 (stereo not given),56.7% (active),
Oc1oc(-c2ccccc2Br)nc1C=Nc1ccc(Br)cn1,-0.2% (inactive),
CC1c2ccsc2CCN1S(=O)(=O)c1cccs1 (stereo not given),-1% (inactive),
CCN(CC)c1ccc(/C=C2\SC(=O)N(C(C)C)C2=O)o1,56.4% (active),
COc1cc(/C=N/NC(=O)c2cccc(S(=O)(=O)N3CCCCC3)c2)cc(Br)c1O,1.7% (inactive),
CCCCNC(=O)CNC(=S)N(Cc1ccc(C)cc1)Cc1ccco1,2.5% (inactive),
CN(CC(=O)NC1CCCCC1)S(=O)(=O)c1ccc2c(c1)c(=O)n(C)c(=O)n2C,-0.8% (inactive),
Cc1occc1-c1nnc(SCC(=O)N2CCN(c3ccccc3F)CC2)n1C,0.2% (inactive),
COc1cc(/C=C2\C(=O)ON=C2c2ccccc2)cc(Br)c1O,63.3% (active),106%
CCOC(=O)C1=C(O)/C(=C/c2cc(OC)c(O)c(OC)c2)SC1=Nc1ccc(OC)cc1,32.3% (inactive),
COc1ccc2nc(N/C(=N/S(=O)(=O)c3cccs3)c3ccccc3Cl)sc2c1,30.6% (inactive),
CCOc1cccc(C(=O)Nc2cccc(C(C)=O)c2)c1,-0.2% (inactive),
COc1cc(-n2nnnc2SC)c(OC)cc1Cl,2.2% (inactive),
Cc1ccc([N+](=O)[O-])cc1S(=O)(=O)Nc1ccc(C(=O)N(C)C)cc1,-0.4% (inactive),
COc1c(Br)cc(Br)cc1/C=N/NC(=O)c1ccncc1,-1% (inactive),
CC(=O)N(C(C)=O)N1C(=O)c2cccc3c(N4CCOCC4)ccc(c23)C1=O,100% (active),
CC(=O)NS(=O)(=O)c1ccc(N=c2ssc3c2-c2cc(C)ccc2NC3(C)C)cc1,46.9% (inactive),
COc1ccc(N=C2NC(=O)/C(=C\c3ccco3)S2)cc1,42% (inactive),
Cc1oc2cc([N+](=O)[O-])c(O)c([N+](=O)[O-])c2c1C(=O)c1ccc(Cl)cc1,19.8% (inactive),
CCSC1=N/C(=C\C=C2/Oc3ccccc3N2CC)C(=O)S1,109% (active),63%

Compound,inhibition (at 20 µM),inhibition [1]
O=c1/c(=C\c2cccnc2)sc2nc3ccccc3n12,-0.5% (inactive),
Cc1ccc(C=C2C(Cl)=C(Cl)C(Cl)=C2Cl)cc1,53.9% (active),
CC(C)Nc1cc(N2CCCC2)ccc1[N+](=O)[O-],-0.2% (inactive),
COc1ccc(NC(=O)CC2Nc3cccc4cccc(c34)NC2=O)cc1 (stereo not given),51.5% (inactive),-2.3%
O=C(NCC1CCCO1)C1CCN(C2CCN(Cc3ccco3)CC2)CC1 (stereo not given),1.6% (inactive),
Cc1cc(C)n2cc(CSc3nncn3C)nc2n1,-1.3% (inactive),
O=C(Nc1nc(-c2ccccc2)cs1)c1ccccc1F,0% (inactive),
Cc1ccc(-c2nn(-c3ccccc3)cc2/C=C2\SC(=S)N(CCCCCC(=O)O)C2=O)o1,82% (active),
O=C(Nc1ccccc1C(=O)O)c1cccc(C(=O)Nc2ccccc2C(=O)O)c1,34.2% (inactive),
NC(=O)C1CCN(C(c2ccccc2Cl)c2nnnn2CC2CCCO2)CC1 (stereo not given),1.1% (inactive),
CSc1ccc(CNCc2ccc3c(c2)OCO3)cc1,3.5% (inactive),
COc1cc(/C=C2/C(=N)N3C(=NC2=O)SN=C3S(C)(=O)=O)ccc1OC(=O)c1ccco1,58.3% (inactive),49.7%
O=C(Nc1sc2c(c1C(=O)O)CCCC2)C(=O)N1CCOCC1,2.6% (inactive),
Clc1ccccc1OCCN1CCC(Cc2ccccc2)CC1,-0.6% (inactive),
CCOc1cc(NC(=S)NCCCN2CCOCC2)c(OCC)cc1NC(=O)c1cccs1,-2.2% (inactive),
CCCCNC(=O)O/N=C(\N)CS(=O)(=O)C(C)(C)C,-2.3% (inactive),
O=C(O)C(Cc1ccccc1)n1cccc1 (stereo not given),1.2% (inactive),
O=[N+]([O-])c1ccc(S(=O)(=O)Nc2nc3ccccc3nc2Nc2ccccc2)cc1,1% (inactive),
COc1cc2c(cc1NC(=S)NC(=O)/C=C/c1ccc(OC)c(OC)c1)oc1ccccc12,1.2% (inactive),
Cc1ccc(Nc2c(-c3ccccn3)nc3cc(C)ccn23)cc1,0.3% (inactive),

Compound,inhibition (at 20 µM),inhibition [1]
CCOC(=O)/C(=C/C1=CC(=C/N(C)C)/C(=O)O1)C(C)=O,59.4% (active),65.4%
CCS(=O)(=O)C1=NN2C(=N)/C(=C\c3ccc(OC(=O)c4ccco4)c(Br)c3)C(=O)N=C2S1,52.4% (active),
Cc1ccc(NC(=S)NCCN(C2CCCCC2)C2CCCC2)cc1C,0.4% (inactive),
CC1=CC(=C(C#N)c2nc3ccccc3s2)C=C(C)N1c1ccc(F)cc1,66.4% (active),
N#CC1=C(N)SC(N)=C(C#N)C1c1ccoc1,97.5% (active),
O=C(NCCCCc1ccccc1)C1CCCC1,-0.4% (inactive),
O=C(O)C(c1ccccc1)N1C(=O)/C(=C/c2cccs2)SC1=S (stereo not given),14.3% (inactive),
Cc1cc2nc(-c3ccc(SCc4ccc(C(=O)O)cc4)nc3)[nH]c2cc1C,56.9% (active),
N#Cc1c(C(F)(F)F)cc(-c2ccccc2)nc1SCCN1CCOCC1,2.6% (inactive),
CC(=O)Nc1ccc2c(c1)nc(CCN1CCN(C)CC1)n2C,-1.1% (inactive),
COc1ccc(N=C2NC(=O)/C(=C/c3ccco3)S2)cc1,9.7% (inactive),
CC(C(=O)N1CCc2ccccc21)n1cccc1 (stereo not given),-2.3% (inactive),
CCOc1cc(/C=N/NC(=O)Cc2ccc(C(F)(F)F)cc2[N+](=O)[O-])c(Br)cc1OC,0.7% (inactive),
Cc1ccccc1CN1C(=O)C(C)S/C1=N/N=C/c1ccco1 (stereo not given),4.6% (inactive),
COc1cc(C(C)=O)ccc1COc1ccc(C(=O)O)cc1OC,2.1% (inactive),
Cc1onc(-c2ccccc2)c1-c1csc(N/N=C/c2ccccc2)n1,-1.5% (inactive),
CC(C)C(C(=O)O)N1C(=O)/C(=C/C=C/c2ccco2)SC1=S (stereo not given),76.1% (inactive),36.6%
CCOC(=O)CNC(=O)Cn1cnc2c(nnn2-c2ccccc2)c1=O,-0.8% (inactive),
CCOc1ccc2nc(SCC(=O)c3ccc(C)s3)sc2c1,0% (inactive),
